Data: PubChem BioAssay (NCATS)
Inconclusive results are not listed. Entries that show only a call come without a potency. Values without a mark were called inactive. Calls of active or inactive are those of the source. Calls come from the whole dose curve; as a rule, active = well fitted curve in the direction sought with a large enough effect; inconclusive = small, poorly fitted or top-dose-only effect, or another doubt; inactive = no such curve, though single readings can be large; an effect the other way counts as inactive or inconclusive.

What was measured:
[1] = molecular target: Cytochrome P450 3A7 (Homo sapiens) (UniProt P24462); assay: Cytochrome P450 family 3 subfamily A member 7 (CYP3A7) small molecule antagonists: luciferase biochemical qHTS assay (AID 1963596); note: nearly all actives have a fitted effect of over 40% in size
In short: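 Luminescence from luciferin released by CYP3A7 from a proluciferin substrate, read 20 min after detection reagent. Compound and enzyme-substrate mix sat 10 min before NADPH regeneration solution; reaction ran 1 h at room temperature.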

[2] = Cellular viability qHTS for adrenocortical cancer (ACC) cell line SW-13 (AID 1963989); conditions: SW-13 ACC cells viability, CellTiter-Glo, 48 h; activity (max response): stronger effect = lower value; note: nearly all actives have a fitted effect of over 65% in size; note: potency is the fitted concentration of half-maximal effect;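 for activity (max response): cells grown in serum-free medium with ITS supplement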
In short: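 Viability was read as CellTiter-Glo luminescence after 48 h compound treatment (up to 46 uM final) of SW-13 cells grown serum-free; titration curves were fit with a four-parameter logistic model to give IC50 and efficacy.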

[3] = Cellular viability qHTS for adrenocortical cancer (ACC) cell line NCI-H295R (AID 1963990); note: nearly all actives have a fitted effect of over 60% in size; note: potency is the fitted concentration of half-maximal effect
In short: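 CellTiter-Glo ATP luminescence, read 48 h after compound addition, measured viability of NCI-H295R adrenocortical cells grown serum-free with ITS. Final concentrations spanned up to 46 uM. Data normalized to DMSO and doxorubicin, fitted for IC50 and maximal response.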

[4] = Quantitative highthroughput screen to assess conditional lethalithy of NOMO1 cells grown in RPMI1640 with untreated serum (RPMI+s) (AID 1963876); note: nearly all actives have a fitted effect of over 35% in size
In short: (§1)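 Each medium arm—HPLM with 10% dialyzed FBS, or RPMI1640 with 5 mM glucose and 10% untreated or dialyzed FBS—was screened against an 11-point, 3-fold compound titration for 48 h at 37 °C, with CellTiter-Glo luminescence as endpoint.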

[5] = Quantitative highthroughput screen to assess conditional lethalithy of NOMO1 cells grown in RPMI1640 with dialyzed fetal bovine serum (RPMI+ds) (AID 1963877); note: series mostly up to about 46 µM; nearly all actives have a fitted effect of over 30% in size
In short: as §1

[6] = Quantitative highthroughput screen to assess conditional lethalithy of P12 Ichikawa cells grown in Human Plasma-Like Medium with dialyzed fetal bovine serum (HPLM+ds) (AID 1963879); conditions: Potency: viability; note: series mostly up to about 46 µM; nearly all actives have a fitted effect of over 35% in size
In short: as §1

[7] = Quantitative highthroughput screen to assess conditional lethalithy of P12 Ichikawa cells grown in RPMI1640 with dialyzed fetal bovine serum (RPMI+ds) (AID 1963880); conditions: Potency: P12-Ichikawa viability; note: nearly all actives have a fitted effect of over 35% in size
In short: as §1

[8] = Quantitative highthroughput screen to assess conditional lethalithy of P12 Ichikawa cells grown in RPMI1640 with untreated serum (RPMI+s) (AID 1963881); conditions: Potency: viability; note: nearly all actives have a fitted effect of over 35% in size; note: potency is the fitted concentration of half-maximal effect; for viability: series mostly up to about 46 µM
In short: as §1

[9] = Quantitative highthroughput screen to assess conditional lethalithy of SEM cells grown in Human Plasma-Like Medium with dialyzed fetal bovine serum (HPLM+ds) (AID 1963882)
In short: as §1

[10] = Quantitative highthroughput screen to assess conditional lethalithy of SEM cells grown in RPMI1640 with unreated serum (RPMI+s) (AID 1963883); note: nearly all actives have a fitted effect of over 35% in size
In short: as §1

[11] = Quantitative highthroughput screen to assess conditional lethalithy of NOMO1 cells grown in Human Plasma-Like Medium with dialyzed fetal bovine serum (HPLM+ds) (AID 1963878); note: nearly all actives have a fitted effect of over 35% in size
In short: as §1

[12] = Viability qHTS for spleen associated tyrosine kinase inhibitor (SYKi) naive MV4-11 cells (AID 1963823); note: nearly all actives have a fitted effect of over 40% in size; note: potency is the fitted concentration of half-maximal effect
In short: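 CellTiter-Glo luminescence, 10 min room-temperature incubation, gave viability. Cells: naive MV4-11 (500/well), treated 72 hr at 37 C, 5% CO2.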

Chain of Cytochrome P450 3A7 (Homo sapiens) (P24462 whole entry, looked up): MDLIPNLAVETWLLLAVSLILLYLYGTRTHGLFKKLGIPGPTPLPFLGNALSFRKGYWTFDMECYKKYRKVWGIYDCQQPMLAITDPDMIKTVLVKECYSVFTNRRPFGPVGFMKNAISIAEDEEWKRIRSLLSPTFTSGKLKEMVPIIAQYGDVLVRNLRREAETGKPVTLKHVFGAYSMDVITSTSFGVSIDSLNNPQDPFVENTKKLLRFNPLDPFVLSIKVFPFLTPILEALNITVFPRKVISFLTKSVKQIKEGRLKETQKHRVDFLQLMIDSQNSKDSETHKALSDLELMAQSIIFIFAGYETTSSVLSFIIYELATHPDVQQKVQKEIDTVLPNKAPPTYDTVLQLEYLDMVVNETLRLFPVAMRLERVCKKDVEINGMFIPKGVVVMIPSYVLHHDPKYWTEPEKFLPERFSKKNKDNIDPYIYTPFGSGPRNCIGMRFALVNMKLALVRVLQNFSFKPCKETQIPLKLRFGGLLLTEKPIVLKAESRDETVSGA

## COc1ccc(-c2cc(C(F)F)nn2-c2ccc(S(N)(=O)=O)cc2)cc1F
[1]
  Potency: inactive
[2]
  activity (max response): -7.1%
[3]
  Potency: inactive

## COc1c(N2C[C@@H]3CCCN[C@H]3C2)c(F)cc2c(=O)c(C(=O)O)cn(C3CC3)c12
[1]
  Potency: inactive
[2]
  activity (max response): -9.27%

## CC(S)C(=O)NCC(=O)O (stereo not drawn)
[1]
  Potency: inactive
[4]
  Potency: inactive
[5]
  Potency: inactive
[6]
  Potency: inactive
[7]
  Potency: inactive
[8]
  Potency: inactive
[3]
  Potency: inactive

## COc1ccc(Nc2cc(-c3cnc(N)nc3)nc(N3CCOCC3)n2)cn1
[1]
  Potency: inactive
[8]
  Potency: 2350 nM (active)
[3]
  Potency: 2240 nM (active)

## COc1ccc(C=CC(=O)Nc2ccccc2C(=O)O)cc1OC
[1]
  Potency: inactive
[4]
  Potency: inactive
[5]
  Potency: inactive
[7]
  Potency: inactive
[8]
  Potency: inactive
[9]
  Potency: inactive
[10]
  Potency: inactive

## COc1ccc(CCN2CCN(CCCc3ccccc3)CC2)cc1OC
[1]
  Potency: inactive
[4]
  Potency: inactive
[11]
  Potency: inactive
[6]
  Potency: inactive
[8]
  Potency: inactive
[9]
  Potency: inactive
[10]
  Potency: inactive
[2]
  activity (max response): -13%
[3]
  Potency: inactive

## CCc1nc(-c2cccc(C)c2)c(-c2ccnc(NC(=O)c3ccccc3)c2)s1
[1]
  Potency: inactive
[4]
  Potency: inactive
[5]
  Potency: inactive
[9]
  Potency: inactive
[2]
  Potency: 25100 nM (active)
[3]
  Potency: 28200 nM (active)

## CS(=O)(=O)c1ccc([C@@H](O)[C@@H](CO)NC(=O)C(Cl)Cl)cc1
[1]
  Potency: inactive
[5]
  Potency: inactive
[11]
  Potency: inactive
[3]
  Potency: inactive

## CC(=O)Nc1ccc(OCC(O)CNC(C)C)cc1 (stereo not drawn)
[1]
  Potency: inactive
[2]
  activity (max response): 9.26%

## CO[C@@H]1[C@@H](O[C@@H]2O[C@H](C)[C@@H](O[C@H]3C[C@@](C)(O)[C@@H](O)[C@H](C)O3)[C@H](N(C)C)[C@H]2O)[C@@H](CC=O)C[C@@H](C)[C@@H](O[C@@H]2CC[C@H](N(C)C)[C@@H](C)O2)/C=C/C=C/C[C@@H](C)OC(=O)C[C@H]1OC(C)=O
[2]
  activity (max response): -1.59%

## CO[C@@]1(NC(=O)Cc2cccs2)C(=O)N2C(C(=O)O)=C(COC(N)=O)CS[C@@H]21
[2]
  activity (max response): 12.4%

## C=CC(C)(O)CC/C=C(/C)COC(=O)C(C)C1CCC(C)(C=C)O1 (stereo not drawn)
[12]
  Potency: inactive

## CC(O)C1CCC2C3CCC4CC(OC5OC(C(=O)O)C(O)C(O)C5O)CCC4(C)C3CCC12C (stereo not drawn)
[12]
  Potency: inactive

## COc1ccc(C2(O)c3c(ccc4c3OC(C)(CCC=C(C)C)C=C4)NC(=O)C2OC)cc1 (stereo not drawn)
[12]
  Potency: inactive

## Oc1cc(CNC(=S)/C=C/c2cc(O)c(O)c(Br)c2)cc(O)c1O
[12]
  Potency: 1840 nM (active)

## CC[C@H]1CN(c2nc(N)c(C(N)=O)nc2Cl)CCN1C1CCN(Cc2ccc(Cl)cc2)CC1
[12]
  Potency: inactive

## CC(C)C1CCC(CO)=CC1/C=C(\CO)C(=O)OCC1(O)CCC(C(C)C)C2C=C(C(=O)O)COC(=O)C21 (stereo not drawn)
[12]
  Potency: inactive

## COc1cc(C(C)=O)c(OC)c2c1OC(C)(C)C=C2
[12]
  Potency: inactive

## O=C(O)C(Cc1ccccc1)NC(=O)C1CCCN1 (stereo not drawn)
[12]
  Potency: inactive

## CC(C(O)/C=C/C(C)(C)O)C1CCC2(C)C3C(=O)C=C4C(CCC(O)C4(C)C)C3(C)CCC12C (stereo not drawn)
[12]
  Potency: inactive

## COC(=O)C[C@H]1[C@]2(C)C3=C(C)[C@H](c4ccoc4)C[C@H]3O[C@@H]2[C@H](O)C2[C@](C)(C(=O)OC)C=CC(=O)[C@@]21C (stereo partly drawn)
[12]
  Potency: inactive

## CC1=CCC2C(C)(CO)CCCC2(C)C1CC12OC1C(O)C(CO)=CC2O (stereo not drawn)
[12]
  Potency: inactive

## CC#CCn1c(N2CCCC(N)C2)nc2c1c(=O)n(Cc1nc(C)c3ccccc3n1)c(=O)n2C (stereo not drawn)
[12]
  Potency: inactive

## CC(C)S(=O)(=O)N[C@H]1CCOC[C@@H]1c1ccc(-c2ccc(C#N)s2)cc1
[12]
  Potency: inactive

## CC1(C)CCCC2(C)C(C(=O)O)=CCC12 (stereo not drawn)
[12]
  Potency: inactive

## NC1Nc2ccccc2C1(N)CC1NC(=O)C(Cc2ccccc2)NC(=O)C(Cc2ccccc2)NC1=O (stereo not drawn)
[12]
  Potency: inactive

## CC1OC(O[C@H]2CC[C@@]3(C)C(CC[C@]4(C)C3CC=C3C5CC(C)(C)CC[C@]5(C(=O)OC5OC(CO)C(OC6OC(COC7OCC(O)C(O)C7O)C(O)C(O)C6O)C(O)C5O)CC[C@]34C)C2(C)C)C(O)C(O)C1OC1OCC(OC2OCC(O)C(O)C2O)C(O)C1O (stereo partly drawn)
[12]
  Potency: 155 nM (active)

## COc1ccc(-c2ccccc2)cc1NS(=O)(=O)c1cc(Cl)cc(Cl)c1O
[12]
  Potency: inactive

## CC12CCC(OC3OC(CO)C(O)C(OC4OC(CO)C(O)C(O)C4O)C3O)CC1=CCC1C2CCC2(C)/C(=C3/COC(=O)C3)CCC12O (stereo not drawn)
[12]
  Potency: inactive

## C/C(=C\CO)CC/C=C(\C)C(=O)O[C@H]1[C@H](OC2OC=C(C(=O)O)C3CCC(C)(O)C23)O[C@H](CO)[C@@H](O)[C@@H]1O (stereo partly drawn)
[12]
  Potency: inactive

## CC1=C2C(=O)O[C@@H](c3ccoc3)[C@]2(C)CCC1
[12]
  Potency: inactive

## CC(=O)O[C@@]1(C)C[C@@H](O)[C@]2(O)C=CO[C@@H](O[C@@H]3O[C@H](CO)[C@@H](O)[C@H](O)[C@H]3O)[C@@H]21
[12]
  Potency: inactive

## CC1(C(=O)O)CCCC2(C)C3CCC4CC3(CCC12)CC4(O)CO (stereo not drawn)
[12]
  Potency: inactive

## CC1OC(=O)C[C@@H]2C(C(=O)O)=CO[C@@H](O[C@H]3O[C@H](CO)[C@@H](O)[C@H](O)[C@H]3O)[C@H]12 (stereo partly drawn)
[12]
  Potency: inactive

## CCc1cc(CC[C@]2(C3CCCC3)CC(O)=C(Cc3nc4nc(C)cc(C)n4n3)C(=O)O2)cc(CC)n1
[12]
  Potency: 10300 nM (active)

## O=C(O)c1cn(C2CC2)c2cc(N3C[C@@H]4C[C@H]3CN4)c(F)cc2c1=O
[12]
  Potency: inactive

## OC/C=C/C=C/[C@H]1Cc2cc(O)cc(O)c2O1
[12]
  Potency: inactive

## C=C1C(=O)OC2CC(C)=C(C(C)CCCO)C(O)C12 (stereo not drawn)
[12]
  Potency: inactive

## CCC(CC)C(=O)Nc1sc2c(c1C#N)CCC(C(C)(C)CC)C2 (stereo not drawn)
[12]
  Potency: 2060 nM (active)

## CC(C)=CCC(O)/C(C)=C/CO[C@@H]1O[C@H](CO)[C@@H](O)[C@H](O)[C@H]1O (stereo partly drawn)
[12]
  Potency: inactive

## Cc1cc(O[C@@H]2O[C@H](COC(=O)CC(=O)O)[C@@H](O)[C@H](O)[C@H]2O)c(C(C)C)cc1O
[12]
  Potency: inactive

## CCCCCOc1ccc(-c2cc(-c3ccc(C(=O)N[C@H]4C[C@@H](O)[C@@H](O)NC(=O)C5[C@@H](O)[C@@H](C)CN5C(=O)C([C@H](O)CC(N)=O)NC(=O)C([C@H](O)[C@@H](O)c5ccc(O)c(OS(=O)(=O)O)c5)NC(=O)C5C[C@@H](O)CN5C(=O)C([C@@H](C)O)NC4=O)cc3)no2)cc1 (stereo partly drawn)
[12]
  Potency: inactive

## CCN(CC)c1ccc2c(O)c(C=Nc3ccc(CC(=O)O)c(-c4c5c(nc6ccccc46)CCC(C(=O)NN)C5)c3)c(=O)oc2c1 (stereo not drawn)
[12]
  Potency: 2590 nM (active)

## CC(C)=CCc1ccc(Oc2c(O)cc(C)cc2CO)c(C(=O)O)c1O
[12]
  Potency: inactive

## CCCc1cc(C)n(C)c(=O)c1CN(C)C(=O)c1cc(-c2ccc(N3CCN(C(C)C)CC3)nc2)cc2c1cnn2C(C)C
[12]
  Potency: inactive

## C=CC/C=C\C/C=C\CCCCCCCc1cccc(O)c1C(=O)O
[12]
  Potency: inactive

## CCOC(=O)c1ccc(OCCC2CCN(c3ccc(C)nn3)CC2)cc1
[12]
  Potency: inactive

## CC1=CC(=O)[C@]2(O[C@@H]3O[C@@H](C)[C@H](O)[C@@H](O)[C@H]3O)C=CO[C@@H](O[C@@H]3O[C@H](CO)[C@@H](O)[C@H](O)[C@H]3O)[C@H]12
[12]
  Potency: inactive

## CN(C)C(=O)NC1(c2ccccc2)CCN(CCC[C@]2(c3ccc(Cl)c(Cl)c3)CCCN(C(=O)c3ccccc3)C2)CC1
[12]
  Potency: 2590 nM (active)
